Assay results published in PMC4081100, “A DNA-binding-site landscape and regulatory network analysis for NAC transcription factors in Arabidopsis thaliana”.

Tests used:
Experiment in all cases: universal protein binding microarray (PBM); transcription factors of Arabidopsis thaliana; high values mean tight binding
Details in all cases: protein: recombinant; tags: GST; chain copies: 2; dsDNA, one strand shown
[1] = target: T1, GST-ANAC092(1-176) (Arabidopsis thaliana, UniProt Q9FKA0 1-176)
T1 sequence: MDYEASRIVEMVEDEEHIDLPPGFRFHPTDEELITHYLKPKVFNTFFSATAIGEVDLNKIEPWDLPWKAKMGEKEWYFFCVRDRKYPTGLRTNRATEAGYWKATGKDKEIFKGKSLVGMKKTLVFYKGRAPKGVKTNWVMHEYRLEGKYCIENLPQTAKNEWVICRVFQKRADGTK
Method in brief: (§1)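 Protein amounts were determined by A280 or anti-GST western blot after glutathione–Sepharose 4B purification of GST-tagged proteins induced in cells, with zinc acetate included for zinc-finger proteins. Duplicate runs at 200 to 500 nM final were done on custom all-10-mer Agilent 4 × 180K arrays made double-stranded by primer extension. The normalised enrichment score (E-score) over gapped and ungapped 8-mers is the measure of binding.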

[2] = target: GST-NTL6(1-168) (Arabidopsis thaliana, UniProt Q9SCK6 1-168)
Method in brief: as §1

[3] = target: T2, GST-ANAC019 NAC domain (Arabidopsis thaliana, UniProt Q9C932 14-162)
T2 sequence: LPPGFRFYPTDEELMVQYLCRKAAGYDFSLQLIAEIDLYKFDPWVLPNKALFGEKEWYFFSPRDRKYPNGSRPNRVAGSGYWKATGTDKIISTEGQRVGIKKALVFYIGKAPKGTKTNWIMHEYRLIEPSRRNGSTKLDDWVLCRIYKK
Method in brief: as §1

[4] = target: T3, GST-ANAC055(1-171) (Arabidopsis thaliana, UniProt Q9LDY8 1-171)
T3 sequence: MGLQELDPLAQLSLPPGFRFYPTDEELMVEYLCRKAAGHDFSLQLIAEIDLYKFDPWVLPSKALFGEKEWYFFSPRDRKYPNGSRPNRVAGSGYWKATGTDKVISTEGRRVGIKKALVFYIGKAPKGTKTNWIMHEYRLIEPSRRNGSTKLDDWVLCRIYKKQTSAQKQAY
Method in brief: as §1

[5] = target: T4, GST-ATAF1 NAC domain (Arabidopsis thaliana, UniProt Q39013 7-158)
T4 sequence: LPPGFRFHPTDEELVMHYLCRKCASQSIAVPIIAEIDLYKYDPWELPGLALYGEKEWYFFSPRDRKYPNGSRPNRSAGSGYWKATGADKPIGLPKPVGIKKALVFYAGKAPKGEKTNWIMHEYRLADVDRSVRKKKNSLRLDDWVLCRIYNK
Method in brief: as §1

[6] = target: T5, GST-ANAC092(1-285) full length (Arabidopsis thaliana, UniProt Q9FKA0 1-285)
T5 sequence: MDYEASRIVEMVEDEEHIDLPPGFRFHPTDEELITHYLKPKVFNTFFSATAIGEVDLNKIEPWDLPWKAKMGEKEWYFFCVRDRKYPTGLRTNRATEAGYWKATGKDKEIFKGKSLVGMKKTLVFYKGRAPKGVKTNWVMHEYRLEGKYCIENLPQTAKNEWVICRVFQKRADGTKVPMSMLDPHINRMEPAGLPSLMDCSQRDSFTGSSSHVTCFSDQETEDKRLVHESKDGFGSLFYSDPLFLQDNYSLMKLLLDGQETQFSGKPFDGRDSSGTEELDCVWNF
Method in brief: as §1

[7] = target: T6, GST-NST2(1-184) (Arabidopsis thaliana, UniProt Q9M274 1-184)
T6 sequence: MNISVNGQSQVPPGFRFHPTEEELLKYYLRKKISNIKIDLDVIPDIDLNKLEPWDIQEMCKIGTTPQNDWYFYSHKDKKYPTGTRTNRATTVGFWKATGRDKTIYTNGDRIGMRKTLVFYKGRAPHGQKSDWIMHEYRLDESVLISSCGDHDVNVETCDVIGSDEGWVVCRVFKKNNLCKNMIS
Method in brief: as §1

[8] = target: T7, GST-NTL8 NAC domain (Arabidopsis thaliana, UniProt Q9XIN7 14-156)
T7 sequence: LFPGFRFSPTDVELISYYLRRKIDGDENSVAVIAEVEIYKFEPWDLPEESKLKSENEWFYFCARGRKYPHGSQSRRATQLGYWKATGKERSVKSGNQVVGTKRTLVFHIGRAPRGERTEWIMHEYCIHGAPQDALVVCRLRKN
Method in brief: as §1

[9] = target: T8, GST-SND1(1-203) (Arabidopsis thaliana, UniProt Q9LPI7 1-203)
T8 sequence: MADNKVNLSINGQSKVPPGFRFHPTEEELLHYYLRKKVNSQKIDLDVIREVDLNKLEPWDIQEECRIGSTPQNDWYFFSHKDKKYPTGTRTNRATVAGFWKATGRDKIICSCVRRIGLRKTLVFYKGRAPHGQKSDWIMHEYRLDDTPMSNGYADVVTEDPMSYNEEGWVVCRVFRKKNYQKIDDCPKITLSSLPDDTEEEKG
Method in brief: as §1

[10] = target: T9, GST-VND3 NAC domain (Arabidopsis thaliana, UniProt Q9FH59 12-162)
T9 sequence: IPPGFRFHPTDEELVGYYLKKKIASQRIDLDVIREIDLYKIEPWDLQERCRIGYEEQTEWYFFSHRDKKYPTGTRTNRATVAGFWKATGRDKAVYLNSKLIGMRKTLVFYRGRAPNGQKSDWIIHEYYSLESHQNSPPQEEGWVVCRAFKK
Method in brief: as §1

[11] = target: T10, GST-VND7 NAC domain (Arabidopsis thaliana, UniProt Q9C8W9 9-158)
T10 sequence: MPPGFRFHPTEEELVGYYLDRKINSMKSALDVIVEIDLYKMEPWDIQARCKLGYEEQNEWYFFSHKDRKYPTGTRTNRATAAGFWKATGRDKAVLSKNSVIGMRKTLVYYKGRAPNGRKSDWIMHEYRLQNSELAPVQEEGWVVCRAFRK
Method in brief: as §1

[12] = target: T11, GST-NAP(1-166) (Arabidopsis thaliana, UniProt O49255 1-166)
T11 sequence: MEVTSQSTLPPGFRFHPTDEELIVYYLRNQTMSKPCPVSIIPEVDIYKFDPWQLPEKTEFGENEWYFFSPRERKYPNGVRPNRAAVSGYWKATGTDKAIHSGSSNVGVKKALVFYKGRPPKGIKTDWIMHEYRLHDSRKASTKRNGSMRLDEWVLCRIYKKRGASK
Method in brief: as §1

Chain of GST-NTL6(1-168) (Q9SCK6 1-168): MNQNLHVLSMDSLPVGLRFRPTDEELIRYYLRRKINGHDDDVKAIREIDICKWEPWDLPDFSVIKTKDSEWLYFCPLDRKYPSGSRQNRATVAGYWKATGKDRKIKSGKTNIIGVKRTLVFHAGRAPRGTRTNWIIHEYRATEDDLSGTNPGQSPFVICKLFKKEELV

Sequence | binding signal [1] | binding signal [2] | binding signal [3] | binding signal [4] | binding signal [5] | binding signal [6] | binding signal [7] | binding signal [8] | binding signal [9] | binding signal [10] | binding signal [11] | binding signal [12]
ACTTAACC | 0.197 E-score | 0.402 E-score | 0.17 E-score | 0.115 E-score | 0.132 E-score | 0.186 E-score | 0.164 E-score | 0.243 E-score | 0.221 E-score | 0.203 E-score | 0.209 E-score | –
AAGTTACC | 0.365 E-score | 0.308 E-score | 0.155 E-score | 0.0803 E-score | 0.142 E-score | 0.417 E-score | 0.288 E-score | 0.376 E-score | 0.37 E-score | 0.146 E-score | 0.0773 E-score | 0.114 E-score
AGAAGGAA | 0.192 E-score | 0.417 E-score | 0.0646 E-score | 0.117 E-score | 0.149 E-score | 0.156 E-score | 0.177 E-score | 0.379 E-score | 0.157 E-score | 0.0779 E-score | 0.0759 E-score | –
GCAAGTAA | 0.339 E-score | 0.409 E-score | 0.211 E-score | 0.198 E-score | 0.151 E-score | 0.415 E-score | 0.223 E-score | 0.264 E-score | 0.352 E-score | 0.231 E-score | 0.232 E-score | 0.056 E-score
GTTGAGTA | 0.305 E-score | 0.152 E-score | 0.0635 E-score | 0.0864 E-score | 0.139 E-score | 0.386 E-score | 0.279 E-score | – | 0.419 E-score | 0.0828 E-score | 0.108 E-score | –
AGTAAGTA | 0.145 E-score | 0.415 E-score | 0.133 E-score | 0.199 E-score | 0.14 E-score | 0.184 E-score | 0.218 E-score | – | 0.137 E-score | 0.275 E-score | 0.083 E-score | –
AGGAAACG | 0.207 E-score | 0.125 E-score | 0.0614 E-score | 0.149 E-score | 0.208 E-score | 0.132 E-score | 0.132 E-score | 0.451 E-score | 0.224 E-score | 0.109 E-score | 0.112 E-score | 0.183 E-score
